Values joined by “and” are separate entries in the source; they are usually repeats but may differ in a detail not shown here. Identical values can stand only once. Results filed as inconclusive are left out. A number with no mark means an inactive call. Active and inactive are the calls of the source. Calls come from the whole dose curve; as a rule, active = well fitted inhibition curve with a large enough effect; inconclusive = small, poorly fitted or top-dose-only effect; inactive = flat fitted curve, though single readings scatter.
% is set by controls: 0 for no effect and ±100 for the full control effect; potency is the fitted concentration of half-maximal effect.

The subject of one assay is KB-3-1. Kind of assay: Cytotoxic Profiling of Annotated Libraries Using Quantitative High-Throughput Screening (AID 1296008). Note: nearly all actives have a fitted effect of over 60% in size. The conditions noted are these: Five cell lines viability, CellTiter-Glo ATP luminescence, 48-72 h; max response: hits give low values. The essentials: (§1)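 Compounds were pin-transferred onto cells and incubated 48 or 72 hr at 37 degree Celsius, 95% humidity. CellTiter-Glo was added, plates sat 10 min at room temperature, then ATP-coupled luminescence was imaged as the viability read-out.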
(In ATP-based viability assays light output follows the ATP content of the culture.)
As to `CC(CN1c2ccccc2Sc2ccccc21)N(C)C` (stereo not given), the max response was 7.29%.

With `CNCCCC1c2ccccc2C=Cc2ccccc21`, the max response was 6.95%. As to `CSc1ccc2c(c1)N(CCC1CCCCN1C)c1ccccc1S2` (stereo not given), the max response is -7.5%. Same read-out and setting: the figure for `CN(C)CCC=C1c2ccccc2CCc2ccccc21` is -15.7%.

The next assay has as its system NIH3T3. The assay is described as above. The conditions noted are these: Five cell lines viability, CellTiter-Glo ATP luminescence, 48-72 h; max response: hits give low values. The essentials:
as §1
Turning to `CNCC(O)c1ccc(O)c(O)c1` (stereo not given), the max response is -1.98%. Still for that read-out and setting: the figure for `CN1CCCCC1CCN1c2ccccc2Sc2ccc(S(C)=O)cc21` (stereo not given) is -18.7%; for `CC(=O)c1ccc2c(c1)N(CCCN(C)C)c1ccccc1S2` it is 1.48%; for `[Cl][In]([Cl])[Cl]` it is -11.3%. Turning to `CCN(CC)CCSC(=O)C(c1ccccc1)c1ccccc1`, the max response is -1.72%. Same read-out and setting: the figure for `O=C1Nc2ccc(Cl)cc2[C@@](C#CC2CC2)(C(F)(F)F)O1` is 3.57%. On the same count and under the same terms, the figure for `CC(C)c1c(C(=O)Nc2ccccc2)c(-c2ccccc2)c(-c2ccc(F)cc2)n1CC[C@@H](O)C[C@@H](O)CC(=O)O` is -9.75% and 4.05%. Consider `CC(=O)O[C@@]12CO[C@@H]1C[C@H](O)[C@@]1(C)C(=O)[C@H](O)C3=C(C)[C@@H](OC(=O)[C@H](O)[C@@H](NC(=O)OC(C)(C)C)c4ccccc4)C[C@@](O)([C@@H](OC(=O)c4ccccc4)[C@H]21)C3(C)C`, for which the Potency was 8.4 nM (active). As to `CC1(C)Oc2ccc(C#N)cc2[C@@H](N2CCCC2=O)[C@@H]1O`, the max response was -6.15%. The same measure, in the same setting: with `NC(=O)N/N=C/c1ccc([N+](=O)[O-])o1` the figure was 3.44%; with `C=Cc1c(C)c2cc3[nH]c(cc4nc(cc5nc(cc1[nH]2)C(C)=C5CCC(=O)O)C(CCC(=O)O)=C4C)c(C)c3C=C`, -14.7%.

Values taken from PubChem BioAssay (NCATS).
